Assay outcomes (PubChem BioAssay)
Sampled rows, rich in hits. Any-hit rate of the full collection: about 31%.
CYP2C9 activ: human CYP2C9 activators, primary screen, biochemical, luminescence. Cytochrome P450 2C9 (Homo sapiens), P11712. recombinant CYP2C9, luciferin-H conversion; hits give high values; factor 1 = untreated enzyme, 0 = blocked. activation factor at 5 µM. actives 1.4% (n = 96,000). AID 1024, 2008;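 active = activation factor of 2 or more for CYP2C9 at a 5 µM dose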
Target sequence (P11712 whole entry, looked up): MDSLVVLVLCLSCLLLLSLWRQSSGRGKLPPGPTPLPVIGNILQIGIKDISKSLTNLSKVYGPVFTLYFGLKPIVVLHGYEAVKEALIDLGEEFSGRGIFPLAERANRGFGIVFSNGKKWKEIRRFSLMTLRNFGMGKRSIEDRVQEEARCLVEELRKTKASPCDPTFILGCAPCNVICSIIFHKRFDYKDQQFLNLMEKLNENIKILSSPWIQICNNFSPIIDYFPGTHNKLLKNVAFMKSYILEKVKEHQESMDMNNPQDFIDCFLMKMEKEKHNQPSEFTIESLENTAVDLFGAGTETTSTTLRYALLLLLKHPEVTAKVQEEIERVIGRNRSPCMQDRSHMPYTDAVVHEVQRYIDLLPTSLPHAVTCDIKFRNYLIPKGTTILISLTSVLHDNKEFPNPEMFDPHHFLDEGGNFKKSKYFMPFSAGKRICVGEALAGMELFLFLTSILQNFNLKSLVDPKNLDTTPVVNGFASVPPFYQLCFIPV
CYP2C19 inh: blockers of cytochrome P450 2C19 activity – biochemical, luminescence, ADME assay, primary screen; CYP2C19 Supersomes, luciferin-H EGE luminescence, 30 min; P33261; actives 21% (n = 96,000); inhibition, % at 5 µM;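 active = CYP2C19 inhibition above a set limit at 5 µM in the primary screen, cut at about 50% in these data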
CYP2C9 inh: blockers of cytochrome P450 2C9 activity – biochemical, luminescence, ADME assay, primary screen; inhibition, % at 5 µM; P11712; CYP2C9 Supersomes, luciferin-H conversion; actives 20% (n = 96,000); AID 777, 2007;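 active = blocking of liver enzyme CYP2C9 beyond about 50% at 5 µM, limit read from the data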
CYP2C19 activ: human CYP2C19 activators, primary screen, biochemical, luminescence | recombinant CYP2C19, luciferin-H EGE luminescence; hits give high values; 0 = fully inhibited enzyme, 1 = untreated enzyme | 96,000 tested, under 10 active | AID 1025, 2008 | Cytochrome P450 2C19 (Homo sapiens), P33261 | activation factor at 5 µM;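 active = activation factor of at least 2 at 5 µM in the primary screen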
Of the large screens only hits and unclear results are named; the others gave an inactive call.

Cc1cc(Cl)ccc1OCCCC(=O)NO	none
CN1C=CC=C/C1=C(\C#N)c1nc2ccccc2[nH]1	none
COc1ccc(NC(=O)CN(C)S(=O)(=O)c2ccc3c(c2)CCC(=O)N3)c(OC)c1	CYP2C19 inh 55
Cn1c(CCNC(=O)c2ccccc2)nc2cc(NC(=O)C3CCCCC3)ccc21	none
O=S(=O)(c1ccc(Cl)cc1)c1snnc1-c1ccccc1	CYP2C19 inh 90
Cc1cc(N2CCC(C(=O)NCC3CC3)CC2)nc(-c2ccccc2)n1	CYP2C19 inh 73, CYP2C9 inh 62
Cc1noc(/C=C/N(C)C)c1S(=O)(=O)N1CCCC(C(=O)NCc2ccc(F)cc2)C1 (stereo not drawn)	CYP2C9 inh 73
CCCCNc1oc(-c2ccc(OC)cc2)nc1S(=O)(=O)c1ccccc1	CYP2C19 inh 54.5
CCCCc1c(O)nc(SCC(=O)NCCc2ccc(OC)c(OC)c2)[nH]c1=O	none
Cn1c(=O)c2c(nc(N3CCOCC3)n2Cc2c(F)cccc2Cl)n(C)c1=O	none
OC(COc1cccc2ccccc12)CN1CCCC1 (stereo not drawn)	none
Cc1ccc(NC(=O)CN(c2cc(C)cc(C)c2)S(=O)(=O)c2c(C)noc2C)nc1	CYP2C9 inh 72
CC(C)Oc1c(Cl)cc(CNC(C)(C)CO)cc1Cl	none
O=c1c(Cc2ccc(Cl)cc2Cl)c(O)ccn1Cc1ccc(Cl)cc1	CYP2C19 inh 54
CN(C)S(=O)(=O)c1ccc2oc(SCC(N)=O)nc2c1	none
CCn1c(SCC(=O)NCCc2ccc(Cl)cc2)nnc1-c1cccs1	CYP2C19 inh 78, CYP2C9 inh 81
O=[N+]([O-])c1ccc(OC/C=C2\Oc3ccc([N+](=O)[O-])cc3C2N2CCOCC2)cc1 (stereo not drawn)	CYP2C19 inh 71
Cc1nc2cc(N3CCCCC3)c(NC(=O)c3ccncc3)cc2c(=O)n1Cc1ccccc1	CYP2C9 inh 81
CCOc1ccc(CCNC(=O)C2CCN(c3nn4c(=O)cc(C)nc4s3)CC2)cc1	CYP2C9 inh 64.7
Cc1oc(-c2ccc3c(c2)OCCO3)cc1C(=O)O	CYP2C19 inh 88, CYP2C9 inh 72
CCc1ccc(/C=C2/SC(=S)N(CC(=O)Nc3nc4ccccc4s3)C2=O)cc1	CYP2C9 inh 53
CCCOc1ccc(C2C(=O)N(C3CCCCC3)CC(=O)N2C2CC2)cc1OC (stereo not drawn)	none
O=C(NCCOc1cccc(Cl)c1Cl)c1cc(-n2cnnc2)ccc1Cl	CYP2C19 inh 70, CYP2C9 inh 54
O=C1CCCN1c1ccc(S(=O)(=O)NCCc2ccc(Cl)cc2)cc1	CYP2C19 inh 80.3, CYP2C9 inh 84.5
O=C(c1ccco1)N1CCN(c2nc3ccccc3c(=O)n2-c2ccccc2)CC1	CYP2C9 inh 67.1
CCCCn1cnc2sc3c(c2c1=N)CCCC3	CYP2C19 inh 60
CCOC(=O)N1CCN(c2c(NCc3cccs3)c(=O)c2=O)CC1	none
O=C1CC(c2ccccc2)n2nc(NC(=O)c3ccccc3)nc2N1 (stereo not drawn)	none
CCN(CC)S(=O)(=O)c1ccc2c(c1)c(=O)c(C(=O)NCCCN(C)c1ccccc1)cn2C	CYP2C9 inh 57.1
O=C1c2ccccc2C(=O)N1CCCOc1ccccc1	CYP2C19 inh 85
COC(=O)c1sc2ncn(-n3c(C)ccc3C)c(=O)c2c1C	none
CCCCOC(=O)CSC1=C(C#N)C(c2ccc3c(c2)OCO3)CC(=O)N1 (stereo not drawn)	CYP2C9 inh 57
Cc1cc(=O)[nH]c2c1c(C)nn2C1CCOC(C)(C)C1 (stereo not drawn)	none
COC(=O)C1=C(C)OC(N)=C(C#N)C1c1cc(C)sc1C (stereo not drawn)	CYP2C19 inh 88
CCN1CCN(CC(O)COC(C)C)CC1 (stereo not drawn)	none
COc1ccc(CCNC(=O)Cn2cnc3c(cnn3-c3ccccc3Cl)c2=O)cc1OC	none
CCOC(=O)Cn1nnnc1C(C(C)C)N(Cc1cccs1)Cc1cc2cc(C)ccc2[nH]c1=O (stereo not drawn)	CYP2C19 inh 83.5, CYP2C9 inh 64.4
COC(=O)c1ccccc1NC(=O)CN1CCC(NC(=O)c2ccc(C)cc2)CC1	CYP2C19 inh 88, CYP2C9 inh 67
COc1ccc2c(c1)c(=O)oc1cc(OCC(=O)N3CCCC(C)C3)ccc12 (stereo not drawn)	CYP2C19 inh 99.0
Fc1ccc(NC(=S)N2N=CCC2c2ccccc2)cc1 (stereo not drawn)	CYP2C19 inh 63.8
COc1ccccc1NC(=O)CN1C(=O)NC(C)(C)C1=O	none
Cc1c(NC(=O)CSc2nnc(-c3ccco3)n2-c2ccccc2)c(=O)n(-c2ccccc2)n1C	none
CCCc1cc(=O)oc2cc(C)cc(OCC(=O)O)c12	none
Cn1c(C(=O)NCC2CCCO2)cc2oc3ccccc3c21 (stereo not drawn)	CYP2C19 inh 72.5, CYP2C9 inh 80.8
CCCc1nc2ccccc2c(C(=O)OCC(=O)Nc2cccc(S(=O)(=O)N3CCOCC3)c2)c1CC	none
Cc1ccn2cc(CCNC(=O)C3CCCCC3)nc2c1	none
CCN(CC)C(=O)N1CCC(NC(=O)Cc2ccccc2)CC1	none
O=C1Nc2ccc(S(=O)(=O)N3CCCC3C(=O)O)c3cccc1c23 (stereo not drawn)	none
NS(=O)(=O)c1ccc(NC(=O)CSc2nnc(-c3cnccn3)n2-c2ccccc2)cc1	none
CC(C)N1CC=C2C(C#N)=C(N)C(C#N)(C#N)C(c3ccccc3)C2C1 (stereo not drawn)	none
CCOc1ccc(-c2cc(C(=O)NCCCN3CCN(CC)CC3)c3ccccc3n2)cc1	none
Cc1ccccc1NC(=O)CCC(=O)OCC(=O)c1ccc(-c2ccccc2)cc1	none
CCc1nnc(NC(=O)CSc2nnc(COc3ccccc3C)o2)s1	none
O=C(O)CCC(=O)Nc1ccc2c(c1)oc1ccccc12	none
Cc1cc2c(s1)CCCCC(=O)N2	none
Nc1nonc1-n1nnc(C(=O)O)c1-c1cccs1	CYP2C9 inh 83.8
Cc1ccc(C(=O)Nc2ccc(Cl)cn2)cc1	none
Cc1ccc(C(=O)N/N=C\c2ccc[nH]2)cc1[N+](=O)[O-]	none
O=C(CSc1nnc(Cc2ccccc2)o1)NCCc1ccccc1	none
CCOC(=O)CN1C(=O)C(C)(C)Oc2ccc(C(=O)Nc3ccccc3)cc21	none
CCOCCN1CCN(c2c(C)c(C)nc3cc(-c4cc(OC)cc(OC)c4)nn23)CC1	CYP2C19 inh 87, CYP2C9 inh 54
CCN=C(Nc1ccc(Cl)cc1)c1cccnc1	none
CC(=O)c1c(C(C)=O)c(C)n(-c2ccc(N)c(C)c2)c1C	none
